# Reference: the supplement of paper PMC10105736
# A number with no mark means an inactive call.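 How the source made its calls: active = MAPPIT score above the 99th percentile of random reference set scores in the same batch; inactive = at or below it.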
# B1: Gs1 (protein)
# chain: MALRVAGLFLKKELVAPATQQLRLLRTGNTTRSQFLANSPNTALDKSILQRYRNLETPANRVQATYLWIDGTGENIRLKDRVLDKVPSSVEDLPDWQYDGSSTYQAHGENSDTTLKPRAIYRDPFKPGKNDVIVLCDTYSADGKPTASNKRAAFQAAIDLISDQEPWFGIEQEYTLLDVDGRPFGWPENGFPAPQGPYYCGVGADRVYARDLVEAHVVACLYAGIDFAGTNAEVMPAQWEFQIGPAGIKACDDLWVSRYILQRIAEEYGVVVTFDPKPMEGQWNGAGAHTNFSTKEMRADGGIKAIEEAIEKLSKRHERHIKAYDPKEGKDNERRLVGRLETSSIDKFSWGVANRAVSVRVPRGVATAGKGYLEDRRPSSNCDPYAVCNAIVRTCLLNE
# B2: abs (protein)
# chain: MAHVKRYRRSSKSSEEGDLDNEDYVPYVPVKERKKQHMIKLGRIVQLVSETAQPKSSSENENEDDSQGAHDVETWGRKYNISLLDQHTELKKIAEAKKLSAVEKQLREEEKIMESIAQQKALMGVAELAKGIQYEQPIKTAWKPPRYIREMSEEEREAVRHELRILVEGETPSPPIRSFREMKFPKGILNGLAAKGIKNPTPIQVQGLPTVLAGRDLIGIAFTGSGKTLVFVLPVIMFALEQEYSLPFERNEGPYGLIICPSRELAKQTHEIIQHYSKHLQACGMPEIRSCLAMGGLPVSEALDVISRGVHIVVATPGRLMDMLDKKILTLDMCRYLCMDEADRMIDMGFEEDVRTIFSFFKGQRQTLLFSATMPKKIQNFARSALVKPVTINVGRAGAASMNVTQQVEYVKQEAKVVYLLDCLQKTAPPVLIFAEKKQDVDCIHEYLLLKGVEAVAIHGGKDQEERSRAVDAYRVGKKDVLVATDVASKGLDFPNVQHVINYDMPDDIENYVHRIGRTGRSNTKGLATTLINKTTEQSVLLDLKHLLIEGKQEVPDFLDELAPETEHQHLDLGDSHGCTYCGGLGHRITECPKLEAVQNKQASNIGRRDYLSNTAADY
# B3: eIF4E1 (protein)
# chain: MQSDFHRMKNFANPKSMFKTSAPSTEQGRPEPPTSAAAPAEAKDVKPKEDPQETGEPAGNTATTTAPAGDDAVRTEHLYKHPLMNVWTLWYLENDRSKSWEDMQNEITSFDTVEDFWSLYNHIKPPSEIKLGSDYSLFKKNIRPMWEDAANKQGGRWVITLNKSSKTDLDNLWLDVLLCLIGEAFDHSDQICGAVINIRGKSNKISIWTADGNNEEAALEIGHKLRDALRLGRNNSLQYQLHKDTMVKQGSNVKSIYTL
# B4: esn (protein)
# chain: MQQAPQQQQHPHPPSSSYYTQTESELLQIEAGGTGLTFASHSQRPESAISQVASTAHLDVPSAASSGSGGSAVSGGSGGAPESAGRFVSPLQRRHCQPPSHLPLNSVASPLRTASYKSAAAVAGHGFHHSHHQQLDFQRNSQSDDDSGCALEEYTWVPPGLRPDQVRLYFSQLPDDKVPYVNSPGEKYRVKQLLHQLPPQDNEVRYCHSLSDEERKELRIFSAQRKREALGRGAVRLLSDERPCKGCEEPLSGGDIVVFAQRLGAQLCWHPGCFVCSVCKELLVDLIYFQRDGNLYCGRHHAETQKPRCSACDEIIFSDECTEAEGRTWHMKHFACQECEHQLGGQRYIMREGKPYCLACFDTMFAEYCDYCGEVIGVDQGQMSHDGQHWHATDQCFSCCTCRCSLLGRPFLPRRGTIYCSIACSKGEPPTPSDTSSGPQLRPTHRASTSSQIAKSPRRGGERERDPGRKAHHGHPKATGSAGDLLERQERQRMEAAGVADLLLGGGVPGMPRPAHPPPIDLTELGISLDNICAGDKSIFGDTQTLTNSMPDMLLSKADDSHSYQSIDKINLNSPSNSDLTQSTQELANELELDNEPVRELPHDGYEQLFANNRNQEHPAEQYDDEQLDNRPMKEVRFHSVQDTMSRSKSYTDNSNARRRRRRRNQSRSSSEMQINQTNLRLHNAQTQVGTTPLNLLNNLDNCDVASICSTCSSSSSSDMDDYVYRLPARKHYGGVRVAYVPNDALAYERKKKMAQDSSLAPGAGNASVGGAPAIMHESKNCTIS
# B5: sun (protein)
# chain: MTAWRAAGITYIQYSNIAARILRESLKTGLRADAAKRDASHVKFTPWANGKPAQRQTQSES
# B6: nos (protein)
# chain: MSQHFTSIFENLRFVTIKRSTNAQQQQQQQQQQLQQQQQQLQQQKAQTQQQNSRKIKTQATPTLNGNGLLSGNPNGGGGDSSPSHEVDHPGGAQGAQAAGGLPSSSGTPLRHHKRASISTASPPIRERRGTNTSIVVELDGSGSGSGSGGGGVGVGQGAGCPPSGSCTASGKSSRELSPSPKNQQQPRKMSQDYRSRAGSFMHLDDEGRSLLMRKPMRLKNIEGRPEVYDTLHCKGREILSCSKATCTSSIMNIGNAAVEARKSDLILEHAKDFLEQYFTSIKRTSSTAHETRWKQVRQSIETTGHYQLTETELIYGAKLAWRNSSRCIGRIQWSKLQVFDCRYVTTTSGMFEAICNHIKYATNKGNLRSAITIFPQRTDAKHDYRIWNNQLISYAGYKQADGKIIGDPMNVEFTEVCTKLGWKSKGSEWDILPLVVSANGHDPDYFDYPPELILEVPLTHPKFEWFSDLGLRWYALPAVSSMLFDVGGIQFTATTFSGWYMSTEIGSRNLCDTNRRNMLETVALKMQLDTRTPTSLWKDKAVVEMNIAVLHSYQSRNVTIVDHHTASESFMKHFENESKLRNGCPADWIWIVPPLSGSITPVFHQEMALYYLKPSFEYQDPAWRTHVWKKGRGESKGKKPRRKFNFKQIARAVKFTSKLFGRALSKRIKATVLYATETGKSEQYAKQLCELLGHAFNAQIYCMSDYDISSIEHEALLIVVASTFGNGDPPENGELFSQELYAMRVQESSEHGLQDSSIGSSKSFMKASSRQEFMKLPLQQVKRIDRWDSLRGSTSDTFTEETFGPLSNVRFAVFALGSSAYPNFCAFGQYVDNILGELGGERLLRVAYGDEMCGQEQSFRKWAPEVFKLACETFCLDPEESLSDASLALQNDSLTVNTVRLVPSANKGSLDSSLSKYHNKKVHCCKAKAKPHNLTRLSEGAKTTMLLEICAPGLEYEPGDHVGIFPANRTELVDGLLNRLVGVDNPDEVLQLQLLKEKQTSNGIFKCWEPHDKIPPDTLRNLLARFFDLTTPPSRQLLTLLAGFCEDTADKERLELLVNDSSAYEDWRHWRLPHLLDVLEEFPSCRPPAPLLLAQLTPLQPRFYSISSSPRRVSDEIHLTVAIVKYRCEDGQGDERYGVCSNYLSGLRADDELFMFVRSALGFHLPSDRSRPIILIGPGTGIAPFRSFWQEFQVLSDLDPTAKLPKMWLFFGCRNRDVDLYAEEKAELQKDQILDRVFLALSREQAIPKTYVQDLIEQEFDSLYQLIVQERGHIYVCGDVTMAEHVYQTIRKCIAGKEQKSEAEVETFLLTLRDESRYHEDIFGITLRTAEIHTKSRATARIRMASQP
# B7: Wdr24 (protein)
# chain: MPDSVEDTSTISLRICLEGHANALALNKDNNQIALAGRSLLKVYSINSNGFTESCNMRGKNQNLSYSANDVAWSTLDSNLLATAATNGVVSVWDLSKFGRQKQLLVYNEHERTAHTVTFHSSEPNILISGSQDGTIKCFDIRSDKSINTYFCNSESVRDVKFSPHTQNIFSAVSENGTVQLWDMRKWDKCMVQFTAHYGPVYTCDWHPTRNWLATGSRDKQIKVWNMDGRPGLEHTIHTIAVVGRVKWRPERTYHIASCALVVDYSVHVWDIRRPYIPFASFNEHTNVTTGIAWQGSDSHCLLSISKDSTIYKHAFKDATRPALKANAQGASLGRFGDISFANKIKEYEPKTSGASNTKSSSFIRRKTNVAGSIQFHLDHSKMYKFMVNDTFSGYPLSESVSRPTQEHESFIGCARELVISGKKLSELCEHNAEVSKKYGKHNATTLWNFIKLFYGSNHFEPPFEHRSSFSNQKNPMNSRRATQVASDWPQQRTELGQDLNGNTPETAHEIDVANVDDDTLGSSGVEHPPTSSVILSETQIISEITFDNFELLRNGFIYVGPTECPKALAFPALHHDVQAARPQLDLKASDHEKSPPPHVPTVLKVSHVPPIPMWEPHKFVSDALMLMNDVGDVQTALTVLIALGEARKLLPIDDALVEHWFYTYVDQLHRYELWNEACEVINRSWLRSVQQLNQHSTAMHTNCGECGRPMGGKVGWYCDKCKSMQSAKCCVCGLIVRGVYAWCQGCSHGGHIEHLQKYFAKHSKCPKCGHLCAYS
# B8: rl (protein)
# chain: MEEFNSSGSVVNGTGSTEVPQSNAEVIRGQIFEVGPRYIKLAYIGEGAYGMVVSADDTLTNQRVAIKKISPFEHQTYCQRTLREITILTRFKHENIIDIRDILRVDSIDQMRDVYIVQCLMETDLYKLLKTQRLSNDHICYFLYQILRGLKYIHSANVLHRDLKPSNLLLNKTCDLKICDFGLARIADPEHDHTGFLTEYVATRWYRAPEIMLNSKGYTKSIDIWSVGCILAEMLSNRPIFPGKHYLDQLNHILGVLGSPSRDDLECIINEKARNYLESLPFKPNVPWAKLFPNADALALDLLGKMLTFNPHKRIPVEEALAHPYLEQYYDPGDEPVAEVPFRINMENDDISRDALKSLIFEETLKFKERQPDNAP
# B9: mtTFB2 (protein)
# chain: MLPLRCSWSFARANYSTKKELVTRYSGDFPEKLLNRKQKVPTHMYIANSEAAARINQYLEPHFQSSGCDTVMELNSGAGYFTRHLLDRESQFRRIILLESMDHFMPKIQELHTLYPERVKVRQGDFVNLWKLVYMDKMDGGSRVADLLSDVPQKAFTDDINMLVFGAVGSYPFFKHLINSLIFQTSLFNLGRCEMILAMPPPIYIHLTCNNEIGYLIYRSTSVLFQILFEHKFIAKVPREDFLPQQMAYSPTKSSKLGKVQSINPEYLYLVKFTPRRNLHELCQSQDLPALWFFIKQNYVSRRNRIIPNLEKWVPGCGPRLIINPKSSESVTPIYPDELPKKLPQYSCQSTTMSTRNYYPGINIYTQFGDLLPSQILTLFSQFRQWPEYGESSFLASLENALLKLETANDEPNLEDGVTLPEEDDAEADEIIEEESPVPATTPVKRRRKASS
# B10: Bin1 (protein)
# chain: MANVESMIVEEKTQVKQIDREKTCPMLLRVFCSTGRHHSVSEYMFGNVPTNELQIYTWQDATLHELTSLVRDVNPDTRKKGTYFDFAVVYPNFRSNHFQMREIGVTCTGQKGIDDNKTLAQAKFSIGDFLDISITPPNRLPPTARRQRPY
# Tests used:
# Assay in all cases: MAPPIT interaction score (arbitrary units); higher = stronger binary interaction signal, active = hit call of the paper
# cactin = conditions: MAPPIT configuration: N-N; pair source set: RRS
# bru3 = conditions: MAPPIT configuration: N-N; pair source set: DPIM
# Zif = conditions: MAPPIT configuration: N-N; pair source set: screen_2
# Zpr1 = conditions: MAPPIT configuration: N-N; pair source set: Finley_Y2H
# sinah = conditions: MAPPIT configuration: N-N; pair source set: Lit-BS-16
# alrm = conditions: MAPPIT configuration: N-N; pair source set: DPIM
# brat = conditions: MAPPIT configuration: N-N; pair source set: Lit-BM-16
# cathD = conditions: MAPPIT configuration: N-N; pair source set: DPIM
# cic = conditions: pair source set: Lit-BM-16
# rl = conditions: MAPPIT configuration: N-N; pair source set: Curagen_high_conf
# abs = conditions: MAPPIT configuration: N-N; pair source set: DPIM
# bcd = conditions: MAPPIT configuration: N-N; pair source set: Lit-BM-16
# 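Further: HEK293T cells with Epo stimulation, STAT-responsive firefly luciferase reporter, fold induction versus unstimulated cells divided by the larger fold induction of two negative controls lacking either bait or prey.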
binder,measurement,setting,value
B1,MAPPIT interaction score,cactin,-0.185
B2,MAPPIT interaction score,bru3,-0.236
B3,MAPPIT interaction score,Zif,-0.101
B4,MAPPIT interaction score,Zpr1,0.202
same,MAPPIT interaction score,sinah,3.43 (active)
B5,MAPPIT interaction score,alrm,-0.31
B6,MAPPIT interaction score,brat,-0.851
B7,MAPPIT interaction score,cathD,-0.0301
B8,MAPPIT interaction score,cic; MAPPIT configuration: N-C,0.149
same,MAPPIT interaction score,cic; MAPPIT configuration: N-N,0.776
same,MAPPIT interaction score,rl,0.844
B9,MAPPIT interaction score,abs,2
B10,MAPPIT interaction score,bcd,-0.341
